Test results: PubChem BioAssay (NCI)
About 83,000 compounds went through this panel and 20% of them were active in at least one assay; those are over-represented in the sample as a whole.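 Step 1: grow cells in 96-well plates. Step 2: add test compound at a single concentration. Step 3: incubate 48 h. Step 4: record percent growth.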 Calls of active or inactive are those of the source. How the source made its calls: active means growth percent below 10; inactive means the rest.

How the values were obtained:
Assay in all cases: NCI-60 one-dose screen, 48 h (100 = growth as untreated, 0 = no growth, -100 = all killed)
Conditions in all cases: 10 µM unless noted
[1] = system: T-47D breast
[2] = system: BT-549 breast
[3] = system: MDA-MB-435 melanoma
[4] = system: SW-620 colon
[5] = system: MCF7 breast
[6] = system: HCT-116 colon
[7] = system: HCC-2998 colon
[8] = system: KM12 colon

Measured: growth

CCC(CC)N1C(=O)/C(=c2\sc3n(c2=O)NC2C(N=3)N(CC)C(=O)N2CC)c2ccccc21 (stereo not drawn)
active: [3] 9.51%
inactive: [1] 86.1% | [2] 102% | [4] 48.2% | [5] 35.8% | [6] 27.9% | [7] 65.9% | [8] 11.2%

C#CCC#CCN1CCC[C@H]1C(=O)NCC(=O)OC
active: [2] -91.5%
inactive: [1] 94.8% | [3] 105% | [4] 113% | [5] 99.4% | [6] 104% | [7] 106% | [8] 103%

Cc1nc2ncc(-c3ccc4ncnc(NCc5ccccc5)c4c3)cc2[nH]1
active: [1] 1.3%
inactive: [2] 57.3% | [3] 82.1% | [4] 82.3% | [5] 27.1% | [6] 77.8% | [7] 79.2% | [8] 77.8%

CC1=NC2=NC(=O)/C(=C3/N=C(C)C=C(c4ccccc4)N3N)NN2C(c2ccccc2)=C1
inactive: [1] 102% | [2] 111% | [3] 108% | [4] 108% | [5] 93.6% | [6] 102% | [7] 110% | [8] 98.4%

CN1CCN(c2ccc(/C=N/n3cnc4oc(-c5ccccc5)cc4c3=N)cc2)CC1
inactive: [1] 84.1% | [2] 89.7% | [3] 94.7% | [4] 94% | [5] 81.1% | [6] 73.9% | [7] 101% | [8] 63.7%

O=S(=O)(NCCCNc1nccc(-c2[nH]c(-c3ccccc3)nc2-c2ccc(Cl)c(O)c2)n1)c1ccc(Br)cc1
inactive: [1] 30% | [2] 40.3% | [4] 55.8% | [5] 19.5% | [6] 14.5% | [7] 47.2% | [8] 22%
active: [3] 2.09%

COc1ccc([C@H]2[C@H](O)C(=O)N2c2cc(OC)c(OC)c(OC)c2)cc1F
inactive: [1] 68.7% | [4] 22.2% | [5] 11% | [7] 10.9%
active: [2] -21.1% | [3] -10.4% | [6] 0.995% | [8] 9.99%

CC(=O)c1ccc(Nc2nc(SCC(C)C)nc(-c3ccccc3)c2C#N)cc1
inactive: [1] 94.5% | [2] 92% | [3] 106% | [4] 117% | [5] 100% | [6] 83.7% | [7] 105% | [8] 112%

Nc1nc(-c2cccc([N+](=O)[O-])c2)c(N=Nc2ccc(Br)cc2)s1
active: [1] -26.9% | [2] -29.6% | [3] 0.572% | [4] -34.5% | [5] 7.63% | [6] -76.6% | [7] -31.6%
inactive: [8] 15.4%

O=C(Nc1cccc(C(F)(F)F)c1)c1cc(-c2ccc(F)cc2F)ccc1O
inactive: [4] 10.8% | [7] 15.2%
active: [1] 2.56% | [2] 1.83% | [3] 4.23% | [5] 2.4% | [6] 3.8% | [8] 3.77%

O=C(c1ccc(Cl)cc1)C1[C@H](c2ccc(Cl)cc2)[C@@H](c2ccccc2)NC12C(=O)Nc1ccccc12 (stereo partly drawn)
inactive: [1] 40.1% | [2] 96.1% | [3] 49.1% | [4] 54% | [5] 13.2% | [6] 26.1% | [7] 34.5% | [8] 30.7%

Nc1nc(-c2cccc([N+](=O)[O-])c2)c(N=Nc2cccc([N+](=O)[O-])c2)s1
active: [2] -41.4% | [6] -44.1%
inactive: [1] 31% | [3] 36.2% | [4] 18.5% | [5] 13.1% | [7] 59.8% | [8] 48.2%

COc1ccc(NC2=C(Cl)C(=O)c3nc(C)ccc3C2=O)cc1OC
inactive: [1] 14.9% | [2] 126% | [4] 72.2% | [5] 59% | [6] 55.8% | [7] 104% | [8] 98.2%
active: [3] -67.2%

CCOC(=O)c1c(Nc2ccccc2)nn2c(-c3ccc(OC)cc3)ccnc12
inactive: [1] 75.1% | [2] 127% | [3] 90.4% | [4] 95.1% | [5] 89.9% | [6] 71.7% | [7] 95.7% | [8] 73.9%

CC(C)(C)n1cc(-c2ccnc(NCCCNS(=O)(=O)c3cccc(F)c3)n2)c(-c2ccc(Cl)c(O)c2)n1
inactive: [1] 75.1% | [2] 95.6% | [3] 101% | [4] 116% | [5] 97.9% | [6] 88.6% | [7] 114% | [8] 92.9%

O=C1CC(=O)N2CSCN(C(c3ccccc3)c3nc4ncncc4[nH]3)C2=N1 (stereo not drawn)
inactive: [1] 98.8% | [2] 105% | [3] 107% | [4] 102% | [5] 93.9% | [6] 105% | [7] 99.4% | [8] 103%

O=C1[C@H]2Cc3c([nH]c4ccccc34)[C@@H](c3c(Cl)cccc3Cl)N2C(=O)CN1C1CCN(CC2CCCCC2)CC1
inactive: [1] 94% | [2] 96.5% | [3] 101% | [4] 65.8% | [5] 51.9% | [6] 35.5% | [7] 85.3% | [8] 92%

Cc1ccc(-n2cc(/C=N/NC(=O)c3ccncc3)c(-c3ccc(S(C)(=O)=O)cc3)n2)cc1
inactive: [1] 93.1% | [2] 74.1% | [3] 23.6% | [4] 64.6% | [5] 72.2% | [6] 61.1% | [7] 98.1% | [8] 58%

COc1cccc(C(=O)Nc2cccc(C#Cc3cccc4[nH]nc(N)c34)c2)c1
inactive: [1] 38% | [2] 121% | [4] 34% | [5] 30.7% | [6] 33.1% | [7] 45.9% | [8] 12.6%
active: [3] 1.93%

O=S(=O)(Oc1ccc(-c2nnc(Nc3ccccc3)s2)cc1)C(F)(F)C(F)(F)C(F)(F)C(F)(F)C(F)(F)C(F)(F)F
inactive: [1] 104% | [2] 112% | [3] 103% | [4] 103% | [5] 90.7% | [6] 109% | [7] 105% | [8] 102%

CCO/C=N/C1=C(C#N)C(c2ccc(OC)cc2)c2sc3c(C)cccc3c2O1 (stereo not drawn)
inactive: [1] 34.5% | [2] 35.2% | [4] 33.5% | [5] 23.5% | [6] 12% | [7] 21.1% | [8] 19%
active: [3] -21.5%

N#Cc1cnc2ccc(-c3cnc(N)nc3)cc2c1N1CCc2cc(F)c(Cl)cc21
active: [1] 9.38% | [2] 3.1% | [3] -1.22% | [4] 9.24% | [5] 5.81% | [6] 2.24% | [7] -3.03% | [8] 7.85%

C=C(C=O)[C@@H]1CC[C@]2(C)[C@H](CC=C3[C@H]4[C@@H](C)[C@H](C)CC[C@]4(C(=O)OC)CC[C@]32C)[C@@]1(C)CCC#N
inactive: [1] 22.4% | [2] 12%
active: [3] -7.24% | [4] 0.12% | [5] -20.1% | [6] -57.8% | [7] -48.8% | [8] -4.32%

Cc1ccc(-c2cc3nc(C(Cl)Cl)nc(-c4cccs4)n3n2)cc1
inactive: [1] 87.8% | [2] 97.8% | [3] 77.6% | [4] 52.5% | [5] 59.8% | [6] 63.5% | [7] 54.1% | [8] 27.1%

C=C1CC[C@@H]2[C@]3(C)COC(c4ccccc4)O[C@@H]3CC[C@@]2(C)[C@@H]1C/C=C1/C(=O)OC[C@H]1O (stereo partly drawn)
inactive: [1] 70.6% | [2] 63.8% | [3] 81.4% | [4] 49.7% | [5] 46.1% | [6] 38.4% | [7] 108% | [8] 86.1%

C=C(C=O)[C@@H]1CC[C@]2(C)[C@H](C(=O)C=C3[C@H]4C[C@](C)(C(=O)OC)CC[C@]4(C)CC[C@]32C)[C@@]1(C)CCC#N
inactive: [1] 19.3% | [2] 13.8%
active: [3] -12.2% | [4] 4.74% | [5] 2.5% | [6] -56% | [7] -73% | [8] 3.36%

Brc1ccccc1/C=N/Nc1nc(N/N=C/c2ccccc2Br)nc(N2CCOCC2)n1
inactive: [1] 79% | [2] 107% | [3] 97.7% | [4] 96.7% | [5] 85.2% | [6] 97.5% | [7] 70.9% | [8] 89.1%

NS(=O)(=O)c1ccc(Nc2cc(-c3ccccc3)nc(SCC(=O)c3ccccc3)n2)cc1
inactive: [1] 97.5% | [2] 97.6% | [3] 93.4% | [4] 102% | [5] 89.5% | [6] 101% | [7] 101% | [8] 102%

NS(=O)(=O)c1ccc(-n2cc(CN3CCNCC3)nn2)cc1
inactive: [1] 107% | [2] 110% | [3] 106% | [4] 109% | [5] 98.9% | [6] 107% | [7] 101% | [8] 105%

COc1cc2c(cc1OC)C(Sc1ccc(C)cc1)c1c(nc(N)c(C#N)c1N)O2 (stereo not drawn)
active: [1] -28.9% | [3] -31.3% | [4] -36.6% | [5] -66.9% | [6] -69.6% | [7] -85.2% | [8] -52.5%
inactive: [2] 35%

CN(Cc1ccccc1)S(=O)(=O)/N=C1\NC(=O)NC1=C(Cl)Cl
active: [4] -49.5% | [8] 4.88%
inactive: [1] 56.8% | [2] 94.6% | [3] 79.6% | [5] 12.6% | [6] 21.3% | [7] 71.8%
